This note sets out measurements from PubChem BioAssay (NCATS).

Inconclusive results are not listed. For some assays here: Entries with a potency or affinity are not part of this list. The source made the active and inactive calls. For most assays here, calls come from the whole dose curve; as a rule, active = well fitted inhibition curve with a large enough effect; inconclusive = small, poorly fitted or top-dose-only effect; inactive = no such curve, though single readings can be large or run the other way.

For assay [1] the following is noted: Ebola virus entry assay, blue channel (ratio component).
Assay [2] can be described thus: qHTS assay for measurement of the activity of small molecule inhibitors on Zika virus induced Caspase-3 activity in human iPSC derived neural progenitor cells (hNPCs) (AID 1224857). Note: nearly all actives have a fitted effect of over 65% in size. The note with it: hNPCs ZIKV-induced caspase-3/7, Caspase-Glo luminescence, 6 h; series mostly up to 45.7 µM. A digest of the protocol: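 Quantitative HTS format: human iPSC neural progenitors, 1 h compound pretreatment, ZIKV 2 FFU/cell for 6 h at 37 C. Percent inhibition derived from luminescent caspase-3/7 signal between uninfected and infected controls.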
(In qHTS, concentration-response curves come from the screen itself.)

Assay [3] can be described thus: qHTS assay for measurement of the activity of small molecule inhibitors on Zika virus induced Caspase-3 activity in human astrocytoma cells (AID 1224859). The following applies: SNB-19 ZIKV-induced caspase-3/7, luminescence, 6 h; series mostly up to 45.7 µM. A digest of the protocol: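 Readout is luminescence from Caspase-Glo 3/7 added after a 6 h ZIKV infection (2 FFU/cell) of compound-pretreated (1 h) SNB-19 cells; data expressed as % inhibition versus uninfected and infected wells.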

Regarding `CC(C)(C)NCC(O)c1cc(Cl)c(N)c(C(F)(F)F)c1` (stereo unspecified), the outcome in assay [1], in assay [2] and in assay [3] was inactive.

With `CC(C)(C)NCC(O)c1ccccc1Cl` (stereo unspecified), the outcome in assay [1], in assay [2] and in assay [3] was inactive.

`CCCN(CCC)C(=O)Cc1c(-c2ccc(Cl)cc2)nc2ccc(Cl)cn12`: the result in assay [1], in assay [2] and in assay [3] was inactive.

`CN(C)CCc1c[nH]c2cccc(OP(=O)(O)O)c12`: the outcome in assay [1], in assay [2] and in assay [3] was inactive.

Turning to `C[N+]1(C)[C@@H]2CC(OC(=O)[C@H](CO)c3ccccc3)C[C@H]1[C@@H]1O[C@@H]12` (stereo partly specified), the outcome in assay [1] and in assay [2] was inactive.

On to `Oc1ccc(Cl)cc1`, for which the result in assay [1], in assay [2] and in assay [3] was inactive.

As to `NCCc1ccc(O)cc1`, the outcome in assay [1], in assay [2] and in assay [3] was inactive.

As to `COP(=S)(OC)Oc1ccc(S(=O)(=O)N(C)C)cc1`, the result in assay [1], in assay [2] and in assay [3] was inactive.

Consider `CC[N+]1(CC)CCC(OC(=O)C(O)(c2ccccc2)c2ccccc2)C1` (stereo unspecified), for which the outcome in assay [1], in assay [2] and in assay [3] was inactive.

As to `c1ccc(N2CCNCC2)cc1`, the result in assay [1], in assay [2] and in assay [3] was inactive.

Take `COC(=O)C(Cl)C(=O)OC`: the outcome in assay [1], in assay [2] and in assay [3] was inactive.

`COP(=S)(OC)Oc1ccc(SC)c(C)c1`: the outcome in assay [1], in assay [2] and in assay [3] was inactive.

As for `COc1cc(CCN)cc(OC)c1OC`, the outcome in assay [1], in assay [2] and in assay [3] was inactive.

`CCC1(CC)C(=O)C=CNC1=O`: the outcome in assay [1], in assay [2] and in assay [3] was inactive.

Regarding `C[C@]12Cc3cn[nH]c3C[C@@H]1CC[C@@H]1[C@@H]2CC[C@@]2(C)[C@H]1CC[C@]2(C)O`, the result in assay [1], in assay [2] and in assay [3] was inactive.

Take `C[C@]12CC[C@H]3[C@@H](CCC4=CC(=O)CC[C@@H]43)[C@@H]1CC[C@@H]2OC(=O)CCc1ccco1`: the outcome in assay [1], in assay [2] and in assay [3] was inactive.

For `O=[N+]([O-])O[C@H]1CO[C@H]2[C@@H]1OC[C@H]2O[N+](=O)[O-]`, the result in assay [1], in assay [2] and in assay [3] was inactive.

On to `CN1C(=O)NC(=O)C(C)(C2=CCCCC2)C1=O` (stereo unspecified), for which the outcome in assay [1], in assay [2] and in assay [3] was inactive.

As to `CNC(C)(C)Cc1ccccc1`, the outcome in assay [1], in assay [2] and in assay [3] was inactive.

Turning to `O=c1[nH]c2ccccc2n1C1CCNCC1`, the result in assay [1], in assay [2] and in assay [3] was inactive.

Take `COc1cc(CC(C)N)cc(OC)c1OC` (stereo unspecified): the result in assay [1], in assay [2] and in assay [3] was inactive.

For `NC1=NC(=O)C(c2ccccc2)O1` (stereo unspecified), the result in assay [1], in assay [2] and in assay [3] was inactive.

In the case of `CCCCCCCCCC(=O)O[C@H]1CC[C@H]2[C@@H]3CCC4=CC(=O)CC[C@@H]4[C@H]3CC[C@]12C`, the result in assay [1], in assay [2] and in assay [3] was inactive.

`Cc1ncsc1CCCl`: the result in assay [1], in assay [2] and in assay [3] was inactive.

With `COC1CC(=C(c2cccs2)c2cccs2)C[N+](C)(C)C1` (stereo unspecified), the outcome in assay [1], in assay [2] and in assay [3] was inactive.

For the compound `C[C@]12CCC(=O)C=C1CC[C@@H]1[C@@H]2CC[C@@]2(C)[C@H]1CC[C@]2(C)O`, the outcome in assay [1], in assay [2] and in assay [3] was inactive.

Consider `CN1CC[C@]23c4c5ccc(O)c4O[C@H]2[C@@H](O)CC[C@H]3[C@H]1C5`, for which the result in assay [1], in assay [2] and in assay [3] was inactive.

On to `CC(Cc1ccccc1)N(C)Cc1ccco1` (stereo unspecified), for which the result in assay [1], in assay [2] and in assay [3] was inactive.

As for `Nc1ccccc1C(=O)O`, the outcome in assay [1], in assay [2] and in assay [3] was inactive.

As to `CC(C)(N)Cc1ccccc1Cl`, the result in assay [1], in assay [2] and in assay [3] was inactive.

As to `COC(=O)[C@@H](N)CCCN/C(N)=N/[N+](=O)[O-]`, the outcome in assay [1], in assay [2] and in assay [3] was inactive.

With `CC1(C)C(C=C(Cl)Cl)C1C(=O)OC(C#N)c1cccc(Oc2ccccc2)c1` (stereo unspecified), the outcome in assay [1], in assay [2] and in assay [3] was inactive.

Turning to `NC(=O)CS(=O)C(c1ccccc1)c1ccccc1` (stereo unspecified), the outcome in assay [1], in assay [2] and in assay [3] was inactive.

As for `[N-]=[N+]=CC(=O)OC[C@H](N)C(=O)O`, the outcome in assay [1], in assay [2] and in assay [3] was inactive.

With `CCN(CCO)CCn1c(Cc2ccccc2)nc2c1c(=O)n(C)c(=O)n2C`, the outcome in assay [1], in assay [2] and in assay [3] was inactive.

Regarding `Clc1cccc(SC2CCNCC2)n1`, the outcome in assay [1], in assay [2] and in assay [3] was inactive.

For the compound `O=c1c(C2CC(c3ccc(-c4ccc(Br)cc4)cc3)Cc3ccccc32)c(O)sc2ccccc12` (stereo unspecified), the outcome in assay [1], in assay [2] and in assay [3] was inactive.

With `CCC1(c2ccccc2)C(=O)N(COC)C(=O)N(COC)C1=O`, the outcome in assay [1], in assay [2] and in assay [3] was inactive.

With `CC(C)c1c(CN(C)C(C)Cc2ccccc2)n(C)n(-c2ccccc2)c1=O` (stereo unspecified), the result in assay [1], in assay [2] and in assay [3] was inactive.
